Experimental data published in PubChem BioAssay (NCATS).
Inconclusive results are not listed. The source made the active and inactive calls. Calls follow the shape of the dose curve; as a rule, active = well fitted inhibition curve with a large enough effect; inconclusive = small, poorly fitted or top-dose-only effect; inactive = no such curve, though single readings can be large or run the other way.

These compounds were tested against Tumor susceptibility gene 101 protein (Homo sapiens) (UniProt Q99816) (assay: qHTS Assay for Iinhibitors of HIV-1 Budding by Blocking the Interaction of PTAP/TSG101: Hit Validation (AID 651600; also: nearly all actives have a fitted effect of over 70% in size)). Conditions: PTAP peptide/TSG101 UEV interaction, biochemical assay; series mostly up to 57.5 µM.
How it was run: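 Tsg101 binding domain 10 uM + FITC-PTAP peptide 50 nM (final), 10 mM HEPES pH 7.5/0.15 M NaCl/0.01% Tween 20/3 mM EDTA/0.1 mM TCEP; 20 min RT; FP read, FITC filters.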
Potency is read from the fitted curve at half-maximal effect.

Sequence of Tumor susceptibility gene 101 protein (Homo sapiens) (Q99816 whole entry, looked up, the tested form may be a part): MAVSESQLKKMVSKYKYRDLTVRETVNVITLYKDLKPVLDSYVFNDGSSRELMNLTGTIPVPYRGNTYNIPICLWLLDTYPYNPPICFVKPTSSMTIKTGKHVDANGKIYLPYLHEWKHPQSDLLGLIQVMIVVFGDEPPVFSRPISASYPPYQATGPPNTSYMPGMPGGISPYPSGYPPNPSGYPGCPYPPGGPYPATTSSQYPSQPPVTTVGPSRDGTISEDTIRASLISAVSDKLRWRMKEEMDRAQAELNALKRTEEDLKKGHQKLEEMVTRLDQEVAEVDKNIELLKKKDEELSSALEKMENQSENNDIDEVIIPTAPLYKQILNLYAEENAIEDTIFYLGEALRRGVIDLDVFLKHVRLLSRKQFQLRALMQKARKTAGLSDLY

Potency, active:
CC1CCCN(Cc2c(O)ccc3c2O/C(=C\c2ccco2)C3=O)C1 (centres undefined) 14.6 µM, COc1cccc2c1C(=O)c1c(O)c3c(c(O)c1C2=O)CC(O)(C(C)=O)CC3OC1CC(O)C(O)C(C)O1 (centres undefined) 13 µM, CCC(=O)Oc1ccc2c(c1)O/C(=C\c1ccco1)C2=O 16.3 µM, O=C1/C(=N\S(=O)(=O)c2cccs2)C([n+]2cccc(Cc3ccccc3)c2)=C([O-])c2ccccc21 16.3 µM, CCN(CC)CCCNc1ccc2ncn3c4ccc(O)cc4c(=O)c1c23 4.61 µM, CCN(CC)C(=O)CSc1nnc2nnc3cc(OC)ccc3n12 29.1 µM, O=C(/C=C/c1ccc(Cl)cc1Cl)c1nc2ccccc2[nH]1 20.6 µM, Clc1ccc(-c2nnc3sc(-c4ccc(Br)o4)nn23)cc1 4.61 µM, CC1=CC(=C(C#N)c2nc3ccccc3s2)C=C(C)N1c1ccc(F)cc1F 13 µM, Cc1cc(C)c[n+](-c2[nH]c(=O)sc2/C=N/NC([S-])=Nc2ccccc2)c1 18.3 µM, COc1ccc(NC(=O)c2cccc(-c3ccc(O)cc3)c2)cn1 20.6 µM

Potency, inactive:
COc1ccc(N(C(=O)c2snc(C(N)=O)c2N)C(C(=O)NC2CCCC2)c2ccc3ncccc3c2)cc1 (centres undefined), O=S(=O)(Nc1nc2n(n1)C(c1ccccc1)C=C(c1ccc(Cl)cc1)N2)c1ccccc1 (centres undefined), COC(=O)C[C@H]1c2cc(F)ccc2S(=O)(=O)N1c1ccccc1, Cc1ccc(OC(=O)c2ccc3nc(C)sc3c2)cc1, Cc1c(N=C2N=C(NC(=O)c3ccc(F)cc3)c3ccccc32)c(=O)n(-c2ccccc2)n1C, Cc1ccc(N2C(=O)C3C(C(=O)c4ccccc4)=NN(c4ccccc4)C3C2=O)cc1 (centres undefined), COc1ccc(NC(=O)c2nc(-c3ccc(C)cc3)n3c2CCCCC3)cc1, CC(C)(C)OC(=O)NC(Cc1ccccc1)C(=O)N1CCC(C(=O)NCC(=O)Nc2ccc(F)cc2)CC1 (centres undefined), Cc1ccc(CNC(=O)C2CCCN(S(=O)(=O)c3c(C)[nH]c(=O)[nH]c3=O)C2)cc1 (centres undefined), OC(CN1CCN(c2ccccn2)CC1)Cn1c2ccccc2c2ccccc21 (centres undefined), Cn1c(=O)cc2c3c(c(N4CCCCC4)ccc31)C(=O)c1ccccc1-2, CCOc1ccc(N(CC(=O)NCc2ccc(F)cc2)S(=O)(=O)c2c(C)noc2C)cc1, O=c1[nH]c(=O)n(-c2cc(Br)c(O)c(Br)c2)cc1Br, CCc1cccc(CC)c1NC(=O)CSc1nnc(C2CC2)n1C, Cc1ccc(-c2nc(C=Nc3ccc(O)cc3)c(O)o2)cc1, CCCn1c(=N)c(S(=O)(=O)c2ccccc2)cc2c(=O)n3cccc(C)c3nc21, O=c1[nH]nc(-c2ccc(F)cc2)cc1Cc1ccc(F)cc1, O=[N+]([O-])c1cc(Cl)cc(/C=N/n2cnnc2)c1O
